About 83,000 compounds went through this panel and 20% of them were active in at least one assay; those are over-represented in the sample as a whole.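 The endpoint reported here, percent growth, reads 100 for growth as untreated, 0 for no net growth and -100 for all cells dead.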 A number with no mark means an inactive call. Active and inactive are the calls of the source. How the source made its calls: active means growth percent below 10; inactive means the rest.

The values below come from PubChem BioAssay (NCI).

Among the test systems are SK-MEL-2 melanoma; EKVX NSCLC; SN12C renal; UO-31 renal; TK-10 renal; ACHN renal; CAKI-1 renal; A498 renal; CCRF-CEM leukemia; MOLT-4 leukemia; SR leukemia; RPMI-8226 leukemia; OVCAR-8 ovarian; OVCAR-5 ovarian; OVCAR-4 ovarian; SK-OV-3 ovarian; IGROV1 ovarian; OVCAR-3 ovarian; HS 578T breast; NCI/ADR-RES ovarian.
Holding throughout (test): NCI-60 one-dose screen, 48 h (100 = growth as untreated, 0 = no growth, -100 = all killed)
What all share (conditions): 10 µM unless noted

For `CCN(CC)CCCCNc1c2ccc(Cl)cc2nc2ccc(OC)cc12`, the growth in the test with SK-MEL-2 melanoma was 2.05% (active); in the test with EKVX NSCLC, -8.96% (active); in the test with SN12C renal, 4.57% (active); in the test on UO-31 renal it was -14.6% (active); with TK-10 renal, 15.4%; with ACHN renal, -56.7% (active). The growth in the test with CAKI-1 renal was 9.92% (active); in the test with A498 renal it was -83.9% (active); in the test with CCRF-CEM leukemia it was -27.8% (active); in the test on MOLT-4 leukemia, -22.2% (active); with SR leukemia it was -19% (active); with RPMI-8226 leukemia it was -33.9% (active). The growth with OVCAR-8 ovarian is 5.44% (active); in the test with OVCAR-5 ovarian it was -12.2% (active); in the test with OVCAR-4 ovarian, -50.2% (active); in the test on SK-OV-3 ovarian, 7.93% (active); with IGROV1 ovarian, 3.67% (active); with OVCAR-3 ovarian, -25.8% (active). The growth was -23.2% (active) with HS 578T breast and 4.68% (active) with NCI/ADR-RES ovarian.

With `C#CCOc1ccc2ncnc(Nc3cccc(CNC(=O)C=C)c3)c2c1`, the growth in the test with SK-MEL-2 melanoma is 104% [8.25 µM]; in the test on EKVX NSCLC, 98.6% [8.25 µM]; with SN12C renal, 95.5% [8.25 µM]; in the test with UO-31 renal, 82.3% [8.25 µM]; in the test on TK-10 renal, 91.5% [8.25 µM]; in the test with ACHN renal it was 95.8% [8.25 µM]. Besides, the growth in the test with CAKI-1 renal was 96.3% [8.25 µM]; with A498 renal, 58.8% [8.25 µM]; with CCRF-CEM leukemia, 111% [8.25 µM]; with MOLT-4 leukemia, 100% [8.25 µM]; with SR leukemia, 103% [8.25 µM]; with RPMI-8226 leukemia, 101% [8.25 µM]. Also, the growth was 95.8% [8.25 µM] in the test with OVCAR-8 ovarian; 100% [8.25 µM] in the test on OVCAR-5 ovarian; 92.5% [8.25 µM] with OVCAR-4 ovarian; 107% [8.25 µM] in the test with SK-OV-3 ovarian; 88.8% [8.25 µM] with IGROV1 ovarian; 104% [8.25 µM] in the test on OVCAR-3 ovarian. In addition, the growth was 91.9% [8.25 µM] in the test with HS 578T breast and 107% [8.25 µM] in the test with NCI/ADR-RES ovarian.

Take `Cn1cccc1-c1nc2c3c(ccc2[nH]1)C(=O)c1ccccc1C3=O`: the growth with SK-MEL-2 melanoma is 91.4%; in the test with EKVX NSCLC, 65.2%; in the test on SN12C renal, 91.9%; with UO-31 renal, 58.7%; with TK-10 renal, 98.7%; with ACHN renal it was 80.7%. Further, the growth is 96.3% in the test with CAKI-1 renal; 88.7% in the test on A498 renal; 78.9% with CCRF-CEM leukemia; 62.1% in the test with MOLT-4 leukemia; 27.1% in the test on SR leukemia; 61.5% with RPMI-8226 leukemia. Also, the growth with OVCAR-8 ovarian was 85.8%; with OVCAR-5 ovarian, 90.4%; in the test on OVCAR-4 ovarian, 46.5%; with SK-OV-3 ovarian, 118%; in the test on IGROV1 ovarian, 79.1%; in the test on OVCAR-3 ovarian, 95%. Besides, the growth is 115% in the test on HS 578T breast and 81.8% in the test on NCI/ADR-RES ovarian.

On to `CCOc1cc2ncc(C#N)c(Nc3ccc(OCc4cccc(F)c4)c(Cl)c3)c2cc1NC(=O)CC1CCSS1` (stereo not given), for which the growth with SK-MEL-2 melanoma was 25.9%; in the test with EKVX NSCLC it was 27.3%; in the test with SN12C renal, 46%; in the test with UO-31 renal it was 39.3%; in the test with TK-10 renal, 38.6%; with ACHN renal it was 59.7%. Besides, the growth with CAKI-1 renal was 43%; in the test on A498 renal it was 64%; in the test with CCRF-CEM leukemia it was 9.64% (active); in the test with MOLT-4 leukemia, -25.2% (active); in the test with SR leukemia it was -9.65% (active); in the test on RPMI-8226 leukemia it was 62.4%. In addition, the growth is 44.2% in the test with OVCAR-8 ovarian; 84.1% with OVCAR-5 ovarian; -33.3% (active) with OVCAR-4 ovarian; -93.6% (active) in the test on SK-OV-3 ovarian; -2.65% (active) in the test on IGROV1 ovarian; 37.3% in the test on OVCAR-3 ovarian. Besides, the growth in the test on HS 578T breast is 55.9%; in the test with NCI/ADR-RES ovarian, 78.9%.

As to `O=C(NCCN1CCOCC1)Nc1ccc(-c2cc3c(Nc4ccc(Oc5cccc(C(F)(F)F)c5)c(Cl)c4)ncnc3s2)cc1`, the growth was 32% in the test with SK-MEL-2 melanoma; 20.8% in the test on EKVX NSCLC; 42.9% in the test on SN12C renal; -35.8% (active) in the test on UO-31 renal; 49.8% in the test with TK-10 renal; 11.8% in the test with ACHN renal. Further, the growth is 8.01% (active) with CAKI-1 renal; 40.3% in the test with A498 renal; 3.33% (active) in the test on CCRF-CEM leukemia; -4.36% (active) with MOLT-4 leukemia; 4.83% (active) in the test with SR leukemia; -14.8% (active) in the test on RPMI-8226 leukemia. Moreover, the growth in the test on OVCAR-8 ovarian was 41.1%; with OVCAR-5 ovarian, 36.2%; in the test on OVCAR-4 ovarian, 39.2%; in the test on SK-OV-3 ovarian, 24.5%; in the test with IGROV1 ovarian, 28.3%; in the test on OVCAR-3 ovarian it was 41.1%. The results for the growth in the test with HS 578T breast and with NCI/ADR-RES ovarian were -3.09% (active) and 77.2%, respectively.

As to `CCOc1nc(-c2ccccc2)cc2c(O)c(C(=O)O)[nH]c(=O)c12`, the growth in the test on SK-MEL-2 melanoma was 95.3%; with EKVX NSCLC it was 98.2%; with SN12C renal, 111%; in the test on UO-31 renal, 87.1%; in the test on TK-10 renal, 134%; in the test on ACHN renal it was 100%. Besides, the growth with CAKI-1 renal is 105%; in the test on A498 renal, 119%; in the test with CCRF-CEM leukemia, 83%; with MOLT-4 leukemia, 92.4%; in the test with SR leukemia, 98.1%; with RPMI-8226 leukemia, 58.1%. The growth is 107% in the test on OVCAR-8 ovarian; 104% in the test on OVCAR-5 ovarian; 99% with OVCAR-4 ovarian; 97.5% with SK-OV-3 ovarian; 96.1% with IGROV1 ovarian; 101% in the test on OVCAR-3 ovarian. Moreover, the growth in the test on HS 578T breast was 104%; in the test on NCI/ADR-RES ovarian it was 60.9%.

Regarding `COc1cc2c(cc1-c1c(C)noc1C)ncc1nc(C3CCOCC3)n([C@H](C)COC(F)F)c12`, the growth with SK-MEL-2 melanoma is 67%; in the test on EKVX NSCLC it was 50.4%; with SN12C renal, 57%; with UO-31 renal, 15.7%; with TK-10 renal, 25.3%; in the test with ACHN renal, 34.6%. For the same molecule, the growth with CAKI-1 renal was 26.7%; in the test with A498 renal, -13.5% (active); in the test on CCRF-CEM leukemia, 48.3%; in the test with MOLT-4 leukemia it was 46.6%; in the test on SR leukemia, 28.3%; in the test with RPMI-8226 leukemia, 18%. The growth in the test with OVCAR-8 ovarian was 42.6%; in the test on OVCAR-5 ovarian, 68.4%; in the test with OVCAR-4 ovarian, 47.9%; with SK-OV-3 ovarian, 1.35% (active); in the test with IGROV1 ovarian, 58.8%; with OVCAR-3 ovarian, 35.2%. Further, the growth with HS 578T breast was 16.8%; with NCI/ADR-RES ovarian it was 38.4%.
